Assay results: PubChem BioAssay
Inconclusive results are not listed. Active and inactive are the calls of the source.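 Rule for the calls, unless noted: active = GFP response, as percent of the DMSO control, above the screen-wide mean plus 3 SD, about 139; inconclusive = no response measured because the compound's own fluorescence interfered; inactive = the rest.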

How the values were obtained:
[1] = yeast TOR pathway RPL19A-GFP modulators, primary screen, cell-based, S. cerevisiae, multiplex flow cytometry (AID 1862; in the data active = percent of DMSO control GFP below about 86%;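 note: lower values mimic rapamycin by blocking the RPL19A rise seen in DMSO cells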); conditions: S. cerevisiae RPL19A-GFP strain, flow cytometry fluorescence, 3 h; at 10 µM; stronger effect = lower value
[2] = modulators of MEP2-GFP levels in yeast, primary screen, S. cerevisiae, multiplex flow cytometry (AID 1867);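 note: median GFP channel fluorescence of barcode-gated MEP2-GFP cells measured by flow cytometry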; conditions: S. cerevisiae MEP2-GFP strain, 3 h, at 10 µM, stronger effect = higher value, 100% means same as DMSO wells
[3] = modulators of CIT2-GFP expression in yeast, primary screen, S. cerevisiae, GFP fusion, multiplex flow cytometry (AID 1870;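 active = percent response above a set limit, the screen-wide mean plus 3 SD, cut at about 130% in these data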;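 note: barcoded CIT2-GFP strain pooled with four other GFP strains with rapamycin as positive control; median GFP fluorescence per well over plate mean of DMSO wells so 100% = DMSO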); conditions: 3 h, at 10 µM, stronger effect = higher value
[4] = modulators of LAP4-GFP expression in yeast, primary screen, S. cerevisiae, multiplex flow cytometry (AID 1873;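 active = GFP signal, as percent of the solvent control, above the screen mean plus 3 SD, about 149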); conditions: 3 h, at 10 µM, stronger effect = higher value
[5] = modulators of AGP1-GFP expression in yeast TOR pathway, primary screen, cell-based, multiplex flow cytometry, S. cerevisiae (AID 1887;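 active = GFP signal above the screen-wide mean plus 3 SD, that is over about 124.5% of the solvent control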;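 note: AGP1-GFP fusion strain of S. cerevisiae within a five-strain barcoded multiplex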); conditions: 3 h, at 10 µM, stronger effect = higher value
[6] = inhibitors of CD8+ T cell-vesicle binding, pilot screen, LFA-1/ICAM-1 modulator project, MLPCN validation set, flow cytometry (AID 2523;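 active = response below a set limit, under 55% cells CD8-positive and vesicle-bound, and CD8 cells' 90th-percentile brightness under 279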;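 for vesicle binding response: mean PE anti-B7-1 fluorescence of CD8+ cells relative to row control; 100% = QL9-loaded vesicles with DMSO vehicle in the same plate row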); conditions: 2C mouse CD8+ T cells, at 7 µM, stronger effect = lower value; double positive events: measured here: CD8+/vesicle+ event percentage
[7] = biological target: Integrin beta-1 (Homo sapiens) + Integrin alpha-4 (Homo sapiens) (UniProt P13612+P05556); assay: inhibition of HUTS-21 binding to VLA-4, pilot screen, VLA-4 allosteric modulator project, U937 cells, HUTS-21 mAb, flow cytometry, validation set (AID 2674;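 active = inhibition above 50%, about 3 SD of the validation set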;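 note: antibody binding induced by the VLA-4 ligand LDV present at three times its Kd; 0% = LDV ligand with antibody and no compound and 100% = antibody without LDV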); conditions: HUTS-21 LIBS mAb binding, at 6.7 µM, stronger effect = higher value, binding induced by LDV ligand
[8] = superoxide lowering in aged yeast cells, pilot screen, validation compound set (AID 2706;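 active = superoxide response below 65% of plate, a cut near 3 SD across the whole screen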;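 note: yeast exposed to compound for one week at 30 degrees C before staining; 100% = mean of all compound wells on the same plate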); conditions: S. cerevisiae aging, superoxide DHE fluorescence; at 10 µM; stronger effect = lower value
[9] = biological target: Beta-adrenergic receptor kinase 1 (Homo sapiens) (UniProt P25098); assay: GRK2 binders displacing RNA aptamer, biochemical, validation, human GRK2, bead flow cytometry (AID 488806;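 active = aptamer binding inhibition above 30%, about 3 SD of noise from non-fluorescent compounds; inactive = inhibition at or below 30%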); conditions: bead-bound GRK2, FAM-aptamer displacement, at 10 µM, stronger effect = higher value
[10] = biological target: Beta-2 adrenergic receptor (Homo sapiens) (UniProt P07550); assay: beta2AR agonists driving receptor internalization, pilot screen, cell-based, FAP fluorogen, flow cytometry, validation set (AID 504459;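 active = percent response above 42, roughly 3 SD of non-fluorescent test compounds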;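 note: agonist-driven loss of surface beta2AR via internalization measured by FAP dye flow cytometry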); conditions: Am2.2-beta2AR cells, FAP surface receptor flow cytometry; at 10 µM; stronger effect = higher value
[11] = biological target: AP-2 complex subunit beta (Homo sapiens) (UniProt P63010); assay: inhibitors of arrestin peptide binding to AP2, pilot screen, biochemical, validation set, GST-AP2 beads, flow cytometry (AID 504541;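 active = inhibition above 54%, about 3 SD of non-fluorescent compounds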;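 note: AP2 carries R879A mutation and is captured from E. coli lysate; bead-bound FITC arrestin peptide fluorescence measuring arrestin peptide binding to AP2; 0% = DMSO wells and 100% = excess unlabeled arrestin peptide control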); conditions: FITC arrestin peptide, at 10 µM, stronger effect = higher value, AP2 beta2 appendage fragment, R879A mutant
[12] = yeast V-ATPase proton transport modulators, S. cerevisiae, pHLuorin, HTS validation (AID 504600; in the data active = response above about 15%;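 note: plate controls were DMSO for no effect and reference compound for full effect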); conditions: S. cerevisiae pHLuorin cytosolic pH, at 10 µM, stronger effect = higher value
[13] = tested on: anti-desmoglein-3 scFv antibody binding to human DSG3; assay: inhibitors of anti-DSG3 scFv binding to DSG3, pilot screen, biochemical, validation compound set, bead-based, flow cytometry (AID 588368;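 active = binding below the plate cutoff, the plate median minus 3 SD, with a reading above zero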;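 note: signal is the median channel fluorescence of bead-bound GFP antibody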); conditions: Protein G beads, DSG3-Fc, scFv-GFP binding, at 10 µM, stronger effect = lower value
[14] = inhibitors of fungal efflux pumps CDR1, CDR2, MDR1, pilot screen, validation compound set, multiplex, phenotypic (AID 588506;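 active = efflux inhibition above 0.42, the validation set average plus 4 SD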;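 note: Nile Red retained in cells so higher fluorescence means more efflux inhibition; 0 = negative control wells and 1 = enniatin B 25 µM full block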); conditions: S. cerevisiae pump-expressing triplex, Nile Red efflux flow cytometry; at 10 µM; stronger effect = higher value; the pumps come from Candida albicans
[15] = biological target: ATP-binding cassette sub-family B member 6 (Homo sapiens) (UniProt Q9NP58); assay: ABCB6 transporter inhibitors, pilot screen, K562-ABCB6 cells, flow cytometry, validation set (AID 588550;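 active = inhibition above the screen-wide mean plus 3 SD, about 51%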;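 note: 0% = DMSO wells and 100% = benzethonium chloride 70 µM positive control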); conditions: K562-ABCB6 porphyrin accumulation, 1 h, at 10 µM, stronger effect = higher value
[16] = promoters of myeloid differentiation in arrested cells, primary screen, cell-based, GFP/MAC1 double positive, flow cytometry, validation set (AID 588685;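 active = differentiation response of at least 50%, scaled between solvent and reference control, from cells with both markers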;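 note: compound exposure lasts four days before antibody staining and flow analysis; 0% = DMSO wells and 100% = 5 µM fulvestrant positive control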); conditions: ER-HoxA9 marrow cells, stronger effect = higher value, normalized: vehicle 0, fulvestrant 100

Sequence of Integrin beta-1 (Homo sapiens) + Integrin alpha-4 (Homo sapiens) (P05556 whole entry, looked up): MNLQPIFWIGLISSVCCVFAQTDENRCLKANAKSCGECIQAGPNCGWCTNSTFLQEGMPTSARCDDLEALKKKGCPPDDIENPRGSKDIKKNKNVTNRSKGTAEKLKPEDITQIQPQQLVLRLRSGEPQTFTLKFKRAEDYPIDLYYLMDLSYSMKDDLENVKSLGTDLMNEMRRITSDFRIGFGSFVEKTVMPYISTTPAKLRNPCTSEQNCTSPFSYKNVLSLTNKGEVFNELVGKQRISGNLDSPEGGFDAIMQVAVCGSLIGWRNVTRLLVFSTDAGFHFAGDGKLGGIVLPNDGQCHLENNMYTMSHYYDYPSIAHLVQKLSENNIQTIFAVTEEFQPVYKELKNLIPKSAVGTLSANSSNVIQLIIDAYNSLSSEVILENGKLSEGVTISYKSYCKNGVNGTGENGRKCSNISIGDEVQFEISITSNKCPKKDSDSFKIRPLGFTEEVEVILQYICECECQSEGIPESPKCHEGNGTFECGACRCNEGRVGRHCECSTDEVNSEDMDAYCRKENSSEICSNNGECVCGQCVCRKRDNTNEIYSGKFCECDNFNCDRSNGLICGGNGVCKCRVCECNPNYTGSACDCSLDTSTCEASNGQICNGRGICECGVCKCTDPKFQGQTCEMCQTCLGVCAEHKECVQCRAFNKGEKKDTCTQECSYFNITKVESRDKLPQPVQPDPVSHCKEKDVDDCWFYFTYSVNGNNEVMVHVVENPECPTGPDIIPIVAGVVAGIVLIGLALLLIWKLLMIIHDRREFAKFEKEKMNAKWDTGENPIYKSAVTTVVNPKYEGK
Sequence of Integrin beta-1 (Homo sapiens) + Integrin alpha-4 (Homo sapiens) (P13612 whole entry, looked up): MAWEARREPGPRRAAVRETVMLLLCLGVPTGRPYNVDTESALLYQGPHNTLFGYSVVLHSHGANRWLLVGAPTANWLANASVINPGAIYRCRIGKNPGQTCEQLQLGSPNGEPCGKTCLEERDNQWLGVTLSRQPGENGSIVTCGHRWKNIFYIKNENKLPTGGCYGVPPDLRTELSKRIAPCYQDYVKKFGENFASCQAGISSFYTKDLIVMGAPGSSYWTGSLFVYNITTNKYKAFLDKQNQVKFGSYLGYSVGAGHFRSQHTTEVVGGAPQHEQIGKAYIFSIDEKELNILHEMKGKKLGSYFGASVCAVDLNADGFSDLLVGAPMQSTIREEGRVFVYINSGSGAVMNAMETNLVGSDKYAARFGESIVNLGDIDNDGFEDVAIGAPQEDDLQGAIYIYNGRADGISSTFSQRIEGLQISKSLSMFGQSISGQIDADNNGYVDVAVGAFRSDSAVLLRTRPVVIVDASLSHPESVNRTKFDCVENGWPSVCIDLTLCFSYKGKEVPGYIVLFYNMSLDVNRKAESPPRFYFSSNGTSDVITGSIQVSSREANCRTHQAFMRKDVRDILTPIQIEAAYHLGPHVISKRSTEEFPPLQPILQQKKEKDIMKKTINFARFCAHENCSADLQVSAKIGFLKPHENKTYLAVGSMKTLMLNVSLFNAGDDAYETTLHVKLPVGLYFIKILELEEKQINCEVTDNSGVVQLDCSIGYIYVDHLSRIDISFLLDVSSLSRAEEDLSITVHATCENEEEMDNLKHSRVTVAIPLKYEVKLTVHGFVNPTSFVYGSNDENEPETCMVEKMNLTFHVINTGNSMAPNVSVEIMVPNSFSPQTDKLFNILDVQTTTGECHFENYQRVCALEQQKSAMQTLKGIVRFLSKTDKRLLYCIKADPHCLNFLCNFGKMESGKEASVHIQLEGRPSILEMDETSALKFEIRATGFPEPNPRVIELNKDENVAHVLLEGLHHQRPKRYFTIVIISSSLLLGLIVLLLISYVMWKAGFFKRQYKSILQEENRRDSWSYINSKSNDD
Sequence of AP-2 complex subunit beta (Homo sapiens) (P63010 whole entry, looked up, the tested form may be a part, one chain of several): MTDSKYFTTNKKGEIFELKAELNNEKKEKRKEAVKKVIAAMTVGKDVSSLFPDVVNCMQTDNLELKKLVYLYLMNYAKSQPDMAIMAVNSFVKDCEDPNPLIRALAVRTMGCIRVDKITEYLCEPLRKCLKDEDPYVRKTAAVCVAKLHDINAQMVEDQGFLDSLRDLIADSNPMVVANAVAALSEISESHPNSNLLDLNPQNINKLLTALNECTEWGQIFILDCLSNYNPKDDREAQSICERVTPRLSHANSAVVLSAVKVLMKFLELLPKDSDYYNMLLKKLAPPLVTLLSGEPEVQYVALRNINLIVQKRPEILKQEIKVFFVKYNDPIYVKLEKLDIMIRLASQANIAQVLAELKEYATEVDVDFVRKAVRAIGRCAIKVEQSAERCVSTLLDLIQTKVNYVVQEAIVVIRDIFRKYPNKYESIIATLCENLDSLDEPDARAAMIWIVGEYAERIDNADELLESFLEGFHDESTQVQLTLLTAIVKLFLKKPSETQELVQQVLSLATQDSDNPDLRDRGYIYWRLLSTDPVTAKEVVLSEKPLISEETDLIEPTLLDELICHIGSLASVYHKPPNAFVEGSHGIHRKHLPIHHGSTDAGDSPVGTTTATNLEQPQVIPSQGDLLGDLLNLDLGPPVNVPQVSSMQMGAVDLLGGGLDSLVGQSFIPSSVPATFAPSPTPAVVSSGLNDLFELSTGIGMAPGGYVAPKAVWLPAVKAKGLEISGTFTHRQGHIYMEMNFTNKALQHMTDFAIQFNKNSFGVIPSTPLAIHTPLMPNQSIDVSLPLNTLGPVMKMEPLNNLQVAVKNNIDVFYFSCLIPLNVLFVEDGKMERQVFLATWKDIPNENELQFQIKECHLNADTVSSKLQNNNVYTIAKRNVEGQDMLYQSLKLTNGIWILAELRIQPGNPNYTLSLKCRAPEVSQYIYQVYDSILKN
Sequence of Beta-adrenergic receptor kinase 1 (Homo sapiens) (P25098 whole entry, looked up): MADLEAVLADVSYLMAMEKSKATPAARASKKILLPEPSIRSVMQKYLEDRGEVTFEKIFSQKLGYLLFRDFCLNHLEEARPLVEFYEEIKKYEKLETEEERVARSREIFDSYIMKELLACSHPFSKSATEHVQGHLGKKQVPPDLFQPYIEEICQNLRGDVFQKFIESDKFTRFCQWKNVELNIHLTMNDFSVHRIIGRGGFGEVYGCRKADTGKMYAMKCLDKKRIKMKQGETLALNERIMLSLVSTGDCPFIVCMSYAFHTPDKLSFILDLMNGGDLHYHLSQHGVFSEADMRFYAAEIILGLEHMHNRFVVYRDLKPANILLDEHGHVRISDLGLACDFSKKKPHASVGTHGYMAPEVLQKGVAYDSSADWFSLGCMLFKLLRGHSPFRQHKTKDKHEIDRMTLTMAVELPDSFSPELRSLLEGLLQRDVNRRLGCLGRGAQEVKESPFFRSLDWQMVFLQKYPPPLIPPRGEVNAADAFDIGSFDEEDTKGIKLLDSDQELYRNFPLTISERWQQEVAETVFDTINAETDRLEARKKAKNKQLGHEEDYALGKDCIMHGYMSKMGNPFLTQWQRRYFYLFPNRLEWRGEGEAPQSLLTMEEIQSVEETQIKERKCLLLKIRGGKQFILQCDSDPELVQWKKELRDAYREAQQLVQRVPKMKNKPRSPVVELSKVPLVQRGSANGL
Sequence of ATP-binding cassette sub-family B member 6 (Homo sapiens) (Q9NP58 whole entry, looked up): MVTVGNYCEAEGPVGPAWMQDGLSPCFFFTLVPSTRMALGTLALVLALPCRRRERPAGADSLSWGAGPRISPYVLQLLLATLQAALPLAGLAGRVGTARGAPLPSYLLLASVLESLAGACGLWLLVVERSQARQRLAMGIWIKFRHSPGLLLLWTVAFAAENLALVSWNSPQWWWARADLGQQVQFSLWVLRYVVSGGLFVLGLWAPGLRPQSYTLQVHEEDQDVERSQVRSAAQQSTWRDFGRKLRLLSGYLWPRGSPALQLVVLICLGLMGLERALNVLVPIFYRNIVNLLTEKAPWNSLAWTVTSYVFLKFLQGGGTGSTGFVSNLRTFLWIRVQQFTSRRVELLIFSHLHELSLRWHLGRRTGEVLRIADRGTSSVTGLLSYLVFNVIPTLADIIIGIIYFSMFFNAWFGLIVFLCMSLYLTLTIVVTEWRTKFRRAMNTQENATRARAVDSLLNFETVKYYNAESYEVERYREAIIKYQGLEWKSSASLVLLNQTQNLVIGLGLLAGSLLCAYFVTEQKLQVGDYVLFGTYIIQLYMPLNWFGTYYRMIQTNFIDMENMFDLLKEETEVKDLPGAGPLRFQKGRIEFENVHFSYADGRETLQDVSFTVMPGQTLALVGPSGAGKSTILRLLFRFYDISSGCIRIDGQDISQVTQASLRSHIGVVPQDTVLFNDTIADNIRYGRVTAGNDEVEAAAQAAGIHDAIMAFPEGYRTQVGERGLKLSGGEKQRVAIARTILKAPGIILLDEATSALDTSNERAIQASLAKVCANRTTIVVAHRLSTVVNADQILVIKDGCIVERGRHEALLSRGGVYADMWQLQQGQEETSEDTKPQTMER
Sequence of Beta-2 adrenergic receptor (Homo sapiens) (P07550 whole entry, looked up): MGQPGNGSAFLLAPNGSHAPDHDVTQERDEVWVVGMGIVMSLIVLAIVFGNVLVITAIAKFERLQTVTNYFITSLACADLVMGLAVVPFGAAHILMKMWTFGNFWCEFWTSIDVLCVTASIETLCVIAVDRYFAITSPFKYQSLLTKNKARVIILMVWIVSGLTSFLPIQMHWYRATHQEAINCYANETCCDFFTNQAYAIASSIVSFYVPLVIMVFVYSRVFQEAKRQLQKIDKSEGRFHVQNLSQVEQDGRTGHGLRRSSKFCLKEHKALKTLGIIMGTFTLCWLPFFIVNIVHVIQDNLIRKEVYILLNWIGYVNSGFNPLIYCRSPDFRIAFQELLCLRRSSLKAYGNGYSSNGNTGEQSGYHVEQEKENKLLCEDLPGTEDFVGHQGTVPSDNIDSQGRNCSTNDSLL

Cn1c(=O)[nH]c2nnc(-c3ccc(Cl)c(Cl)c3)nc2c1=O
inactive: percent of DMSO control GFP [1] 103% | GFP response vs DMSO [2] 102% | percent response of DMSO control [3] 105% | GFP response vs DMSO [4] 98% | GFP response, % of DMSO [5] 104% | vesicle binding response [6] 133% | inhibition [7] 2.93% | superoxide response (% of plate) [8] 73.3% | aptamer binding inhibition [9] 9% | response [10] 9.11% | inhibition [11] 5.98% | response [12] 0.72% | binding (% of control) [13] 101% | efflux inhibition (fraction of control) [14] -0.21 | inhibition [15] -7% | differentiation response [16] -13.3%
61.9%: double positive events [6]

Nc1ccc(S(N)(=O)=O)cc1N
inactive: percent of DMSO control GFP [1] 98.1% | GFP response vs DMSO [2] 119% | percent response of DMSO control [3] 99.2% | GFP response vs DMSO [4] 84.7% | GFP response, % of DMSO [5] 91.7% | vesicle binding response [6] 202% | inhibition [7] 3.55% | superoxide response (% of plate) [8] 82.8% | aptamer binding inhibition [9] 3% | response [10] 31.7% | inhibition [11] 7.24% | response [12] 0.32% | binding (% of control) [13] 103% | efflux inhibition (fraction of control) [14] -0.28 | inhibition [15] 14% | differentiation response [16] 2.46%
66.3%: double positive events [6]

Cc1ccnc(NS(=O)(=O)c2ccc(N)cc2)n1
63.6%: double positive events [6]
inactive: percent of DMSO control GFP [1] 102% | GFP response vs DMSO [2] 99.7% | percent response of DMSO control [3] 106% | GFP response vs DMSO [4] 102% | GFP response, % of DMSO [5] 111% | vesicle binding response [6] 203% | inhibition [7] 19% | superoxide response (% of plate) [8] 92.2% | aptamer binding inhibition [9] -1% | response [10] 5.51% | inhibition [11] -0.12% | response [12] -1.12% | binding (% of control) [13] 94% | efflux inhibition (fraction of control) [14] -0.3 | inhibition [15] -3% | differentiation response [16] 1.28%

COc1ccc2[nH]c(=O)c(CN(C(=O)c3ccco3)C(C)C)cc2c1
active: GFP response vs DMSO [2] 148%
inactive: percent of DMSO control GFP [1] 91.7% | percent response of DMSO control [3] 103% | GFP response vs DMSO [4] 83.6% | GFP response, % of DMSO [5] 92.6% | vesicle binding response [6] 221% | inhibition [7] 4.52% | superoxide response (% of plate) [8] 108% | aptamer binding inhibition [9] 3% | response [10] -2.75% | inhibition [11] -1.83% | response [12] -5.39% | binding (% of control) [13] 101% | efflux inhibition (fraction of control) [14] 0.41 | inhibition [15] 9% | differentiation response [16] 0%
72.1%: double positive events [6]

COc1cc2oc(-c3ccc(O)cc3)cc(=O)c2c(OC)c1O
56.3%: double positive events [6]
inactive: percent of DMSO control GFP [1] 100% | GFP response vs DMSO [2] 101% | percent response of DMSO control [3] 104% | GFP response vs DMSO [4] 88.2% | GFP response, % of DMSO [5] 98% | vesicle binding response [6] 118% | inhibition [7] -11.8% | superoxide response (% of plate) [8] 107% | aptamer binding inhibition [9] 3% | response [10] -2.51% | inhibition [11] -0.6% | response [12] -4.25% | binding (% of control) [13] 100% | efflux inhibition (fraction of control) [14] -0.16 | inhibition [15] 0% | differentiation response [16] 8.59%

CC(C)CN1CCN(Cc2ccc(C#CC(C)(C)O)cc2)CC1CCO (stereo not drawn)
67.3%: double positive events [6]
inactive: percent of DMSO control GFP [1] 92% | GFP response vs DMSO [2] 132% | percent response of DMSO control [3] 102% | GFP response vs DMSO [4] 78.7% | GFP response, % of DMSO [5] 86.6% | vesicle binding response [6] 215% | inhibition [7] -8.09% | superoxide response (% of plate) [8] 92.7% | aptamer binding inhibition [9] 0% | response [10] -11.4% | inhibition [11] 29.9% | response [12] -6.34% | binding (% of control) [13] 98.3% | efflux inhibition (fraction of control) [14] 0.34 | inhibition [15] 9% | differentiation response [16] -2.46%

CCC1(c2ccccc2)NC(=S)N(c2ccc(C)c(C)c2)N1 (stereo not drawn)
inactive: percent of DMSO control GFP [1] 100% | GFP response vs DMSO [2] 106% | percent response of DMSO control [3] 105% | GFP response vs DMSO [4] 108% | GFP response, % of DMSO [5] 108% | vesicle binding response [6] 184% | inhibition [7] 5.69% | superoxide response (% of plate) [8] 107% | aptamer binding inhibition [9] 2% | response [10] -12.6% | inhibition [11] 1.79% | response [12] 2.75% | binding (% of control) [13] 105% | efflux inhibition (fraction of control) [14] 0.04 | inhibition [15] 3% | differentiation response [16] -12.9%
59.8%: double positive events [6]

NS(=O)(=O)c1cc2c(cc1Cl)NC(C1C[C@H]3C=C[C@@H]1C3)NS2(=O)=O (stereo partly drawn)
61.8%: double positive events [6]
inactive: percent of DMSO control GFP [1] 104% | GFP response vs DMSO [2] 106% | percent response of DMSO control [3] 105% | GFP response vs DMSO [4] 105% | GFP response, % of DMSO [5] 106% | vesicle binding response [6] 153% | inhibition [7] -19.9% | superoxide response (% of plate) [8] 98.5% | aptamer binding inhibition [9] 2% | response [10] -2.86% | inhibition [11] 11.5% | response [12] -7.8% | binding (% of control) [13] 97.3% | efflux inhibition (fraction of control) [14] 0.03 | inhibition [15] 10% | differentiation response [16] -17.7%

Cc1ccc2c(c1)C1(C(=O)N2)N2CCCC2C(C(=O)c2ccc3ccccc3c2)C12C(=O)Nc1ccccc12 (stereo not drawn)
60.9%: double positive events [6]
inactive: percent of DMSO control GFP [1] 107% | GFP response vs DMSO [2] 93% | percent response of DMSO control [3] 115% | GFP response vs DMSO [4] 89.4% | GFP response, % of DMSO [5] 101% | vesicle binding response [6] 224% | inhibition [7] -8.75% | superoxide response (% of plate) [8] 94.8% | aptamer binding inhibition [9] 1% | response [10] 3.54% | inhibition [11] -0.28% | response [12] 2.26% | binding (% of control) [13] 97.2% | efflux inhibition (fraction of control) [14] 0.24 | inhibition [15] -11% | differentiation response [16] -0.73%
